# Measured values: PubChem BioAssay (NCI)
# This is part of a sample that, as a whole, favours compounds with a hit. Of some 83,000 tested, about 20% had one in any assay.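 Each cell line was grown in a 96-well plate and treated with one concentration of compound for 48 hours. Values below 10 were considered active.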 A number with no mark means an inactive call. Activity calls are given as the source filed them.
# What was measured:
# Assay in all cases: NCI-60 one-dose screen, 48 h (100 = growth as untreated, 0 = no growth, -100 = all killed)
# Conditions in all cases: 10 µM
# NCI-H23 lung = test system: NCI-H23 lung
# NCI-H226 lung = test system: NCI-H226 lung
# HOP-62 NSCLC = test system: HOP-62 NSCLC
# NCI-H460 lung = test system: NCI-H460 lung
# HOP-92 NSCLC = test system: HOP-92 NSCLC
# NCI-H522 lung = test system: NCI-H522 lung
# A549/ATCC NSCLC = test system: A549/ATCC NSCLC
# 786-0 renal = test system: 786-0 renal
# COLO 205 colon = test system: COLO 205 colon
Structure (SMILES),growth (NCI-H23 lung),growth (NCI-H226 lung),growth (HOP-62 NSCLC),growth (NCI-H460 lung),growth (HOP-92 NSCLC),growth (NCI-H522 lung),growth (A549/ATCC NSCLC),growth (786-0 renal),growth (COLO 205 colon)
CN(C)CCCOc1cccc(NC2=C(Cl)C(=O)C(Nc3cccc(OCCCN(C)C)c3)=C(Cl)C2=O)c1,-67.1% (active),-70% (active),-85.1% (active),38.3%,-74.3% (active),-79.5% (active),52%,-94.2% (active),-79.7% (active)
COc1cc(C2C(C#N)=C(N)Oc3cc(O)ccc32)cc(OC)c1OC (stereo not given),30.7%,68.4%,53.2%,9.65% (active),49.7%,1.54% (active),21.4%,40.6%,8.35% (active)
CCOC(=O)c1cc(C(=O)c2cc(OC)c(OC)c(OC)c2)n2c1ccc1c3cccnc3ccc12,77.4%,82.3%,61.9%,82.2%,55.5%,22.8%,64%,78.5%,36.6%
Cc1ccc(/C=C2/C(=O)N(C)c3ccc(S(=O)(=O)Nc4ccc(C(C)(C)C)cc4)cc32)s1,67%,63.9%,24.8%,98%,79.2%,75.5%,68.5%,67.4%,86.5%
Cc1ccc(S(=O)(=O)N(C)CCCCCC(=O)O)cc1,99.1%,99.7%,92.3%,107%,110%,90%,95%,95.3%,107%
COc1ccc(C2CC(c3cccs3)=NN2c2ccc(S(N)(=O)=O)cc2)cc1 (stereo not given),104%,90.7%,97.8%,84.2%,63.1%,69.6%,75.8%,96.5%,-89.6% (active)
O=C(Cn1cc(CO)nn1)Nc1nc2ccccc2s1,101%,103%,101%,106%,106%,93.7%,97.2%,103%,111%
O=C(Nc1ccc(OS(=O)(=O)c2ccccc2)cc1)C1CCCCC1,88%,87%,94.5%,99.8%,98.5%,75.4%,90.5%,89.9%,97%
O=C1OC(C(Cl)(Cl)Cl)OC1C(Cl)(Cl)Cl (stereo not given),102%,110%,121%,108%,105%,96.4%,95.6%,114%,107%
CS(=O)(=O)c1nccc(-c2c(-c3cccc(OCc4ccccc4)c3)nc3sccn23)n1,53.6%,50.8%,92.9%,103%,51.8%,5.91% (active),106%,86.3%,88.4%
Cc1ccc(/C=C/C(=O)C(=O)/C=C/c2ccc(C)cc2)cc1,95.4%,107%,109%,104%,108%,81.7%,86.2%,96.9%,110%
O=[N+]([O-])c1cc(Cl)cc(Cl)c1O,97.7%,101%,91.5%,105%,105%,82.3%,97.4%,99.9%,108%
CCN(CC)CCCOc1cccc2c1C(=O)c1cccc(OCCCN(CC)CC)c1C2=O,38.2%,42.8%,48.1%,16.5%,21.2%,43.8%,22.3%,40.8%,-12% (active)
COc1cc2c(cc1OC)C(C(CCCCCC(CCC(C)C)C1NCCc3cc(OC)c(OC)cc31)CCC(C)C)NCC2 (stereo not given),-87.4% (active),-75.6% (active),-96.7% (active),-80.3% (active),-90.4% (active),-95.4% (active),-92.9% (active),-97.8% (active),-94.5% (active)
COc1ccc2nc3cc(Cl)ccc3c(N)c2c1,-93.9% (active),36.7%,-94.3% (active),-75.2% (active),91.3%,-75.8% (active),-73% (active),-98.9% (active),-87.6% (active)
O=C(O)c1ccc(-n2cc(CNc3ccc(Cl)cc3)c(-c3ccccc3)n2)cc1,98.4%,99.1%,111%,88.6%,99.9%,75.8%,84.6%,94.7%,97.8%
CC(C)N(CCOc1ccc(-c2nc3sccn3c2-c2ccnc(S(C)(=O)=O)n2)cc1)C(C)C,90.3%,87.7%,85.2%,102%,29.6%,-26.9% (active),105%,77.6%,86.8%
Oc1cccc(-c2nc3sccn3c2-c2ccncn2)c1,92.1%,94.4%,103%,97.8%,82.6%,98.9%,100%,95.7%,32.1%
Cc1ccc2nc(Cl)c(-c3nc4ccccc4o3)cc2c1,77.6%,90.7%,92.7%,106%,83%,90.3%,99.6%,99.5%,89.5%
O=C(CCc1nnc2sc(-c3cc(O)c(O)c(O)c3)nn12)c1nc2ccccc2[nH]1,88.9%,89.9%,105%,105%,69.4%,98.3%,108%,107%,114%
CC(C)CCN(CCC(C)C)CC(=O)Nc1ccc(S(=O)(=O)c2ccc(NC(=O)CN(CCC(C)C)CCC(C)C)cc2)cc1,46.3%,76.7%,67.5%,48.2%,75%,-64.6% (active),53.7%,18%,29.6%
Cc1c(Cl)cccc1NC(=O)CN1CCOCC1,95.9%,106%,93%,100%,118%,75.1%,106%,99.7%,108%
COc1ccc(C(c2ccc(OCCN(C)C)cc2)c2cc3ccccc3c3ccccc23)cc1 (stereo not given),78.4%,87.5%,92.5%,-28.6% (active),63.6%,75%,55%,50.6%,-50.6% (active)
C1CN(CC2CCC(CN3CCOCC3)O2)CCO1 (stereo not given),98.6%,107%,95.1%,110%,120%,66.2%,96.9%,99.7%,60.8%
S=c1cnc2ccccc2[nH]1,98.4%,107%,93.3%,96.3%,79.4%,95.5%,93.5%,98.9%,95%
CN(C)CCOc1ccc(-c2nc3sccn3c2-c2ccnc(S(C)(=O)=O)n2)cc1,103%,102%,87.5%,103%,57%,106%,95%,105%,114%
CCOC(=O)c1cc(C(=O)c2ccc(OC)c(OC)c2)n2ccncc12,97.4%,101%,106%,106%,94.9%,74%,99.3%,106%,115%
C/C(=N\O)c1ccc(NC(=O)CSc2nnc(-c3ccccc3)n2-c2ccccc2)cc1,76.6%,72.4%,64.7%,66.7%,30.1%,-34.7% (active),81.9%,80.5%,53.3%
Cc1ccc(C)c(COc2cc(NC(=O)c3ccc4c(c3)OCO4)ccc2N(C)S(C)(=O)=O)c1,9.96% (active),37%,16.1%,-9.36% (active),23.1%,-15.9% (active),21.9%,6.5% (active),-68.3% (active)
CCN(CC)CCCC(C)N=C(C1=C(C(=NC(C)CCCN(CC)CC)c2cccc(OC)c2)C(=O)NC1=O)c1cccc(OC)c1 (stereo not given),-18.4% (active),-43.4% (active),-57.5% (active),-47.1% (active),-66.1% (active),-64.5% (active),-81.7% (active),-8.78% (active),-89.9% (active)
